Measurements as given in PubChem BioAssay (NCATS).
Unmarked numbers belong to inactive results. A call without a number means that no potency is given here. Calls of active or inactive are those of the source. Calls come from the whole dose curve; as a rule, active = well fitted inhibition curve with a large enough effect; inconclusive = small, poorly fitted or top-dose-only effect; inactive = flat fitted curve, though single readings scatter.

Target: Luciferin 4-monooxygenase (Photinus pyralis) (UniProt P08659)
Assay: Primary firefly luciferase (FLuc) qHTS assay for identification of artifact compounds. (AID 1845220); note: nearly all actives have a fitted effect of over 60% in size
Settings: purified firefly luciferase, luminescence, 5 min; series mostly up to 54.1 µM
Summary of the method: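 In this counter-screen for luciferase artifacts, test compounds met substrate (10 uM each luciferin and ATP) before 10 nM enzyme started the reaction. Light output was measured 5 min later.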

Q: With `Cc1cnc(CNC(=O)c2c(=O)c3ccc(N4CCCN(C)CC4)nc3n3c2sc2ccccc23)cn1` as the molecule, how does the activity change, negative = inhibition read?
A: 3.83% [at 11.6 µM]

Q: With `CCN(CCO)CCCOc1ccc2c(Nc3cc(CC(=O)Nc4cccc(F)c4)[nH]n3)ncnc2c1` as the molecule, how does the Potency read?
A: inactive

Q: How did the Potency turn out when `C[C@@H](NC(=O)c1ncnc(N)c1Cl)c1ncc(C(=O)Nc2cc(C(F)(F)F)c(Cl)cn2)s1` was run?
A: inactive

Q: Which activity change, negative = inhibition does the source give for `CCC(=O)N1CCN(c2ccc(-n3c(=O)ccc4cnc5ccc(-c6cnc7ccccc7c6)cc5c43)cc2C(F)(F)F)CC1` here?
A: 2.1% [at 11.6 µM]

Q: How did the Potency turn out when `CNC(=O)c1ccc2c(C(=Nc3cccc(CN(C)C)c3)c3ccccc3)c(O)[nH]c2c1` was run?
A: inactive

Q: With `O=C(CO)N1CCC(c2[nH]nc(-c3ccc(Cl)cc3)c2-c2ccncn2)CC1` as the molecule, how does the Potency read?
A: inactive

Q: Which Potency does the source give for `NC1(C(=O)N[C@@H](CCO)c2ccc(Cl)cc2)CCN(c2ncnc3[nH]ccc23)CC1` here?
A: inactive

Q: Which Potency does the source give for `O=C1C(c2c(O)[nH]c3ccccc23)=Nc2ccccc21` here?
A: inactive

Q: `CCc1cccc(CC)c1NC(=O)N1Cc2[nH]nc(NC(=O)c3ccc(N4CCN(C)CC4)cc3)c2C1` was tested. Which Potency did it give?
A: inactive

Q: With `COc1ccc(-c2cc3nccn3c(Nc3ncccc3C(N)=O)n2)cc1OC` as the molecule, how does the Potency read?
A: inactive

Q: How did the Potency turn out when `Cc1ccc2c(c1)C(=O)[C@]1(O)CCN(c3ccccc3)C1=N2` was run?
A: inactive

Q: `CC1=C(C(=O)Nc2cc3cn[nH]c3cc2F)C(c2ccc(C(F)(F)F)cc2)CC(=O)N1` (centres undefined) was tested. Which Potency did it give?
A: inactive

Q: Which Potency does the source give for `Cc1cc2c(cc1C1(c3ccc(C(=O)O)cn3)CC1)C(C)(C)CCC2(C)C` here?
A: inactive

Q: With `CC(C)CNc1ccnc(NCc2csc(-c3ccccc3)n2)n1` as the molecule, how does the Potency read?
A: inactive
